± gives the standard deviation.
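Also: 1 nM active piRISC with 0.1 nM target library at 33 °C single turnover.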

One experiment has as its system MILI (PIWIL2) piRISC loaded with L1MC piRNA (26 nt). The experiment can be described thus: pre-steady-state target cleavage rate (min^-1); guide: L1MC piRNA 5'p-UAACUAAAUACUAUGCAAGCUGUAGG; MIWI and MILI are mouse PIWI proteins and EfPiwi is from a freshwater sponge; tags in brackets are library labels; higher = faster piRNA-guided slicing of the target. The note with it: auxiliary factor: 500 nM mouse GTSF1. The essentials:
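Cleave-'n-Seq measured uncleaved targets by sequencing after a transcribed, DNA-blocked target RNA library […] was mixed with 1 nM active affinity-purified piRISC holding one synthetic guide, with or without 500 nM GTSF1 partner protein, at 33 °C in HEPES–potassium acetate buffer for 0–8 or 0–960 min. Counts were normalised to depth and to weakly complementary targets, three trials were pooled, and k3 was capped at 0.0001 min^-1. A burst-and-steady-state fit gave the pre-steady-state cleavage rate.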
For the sequence UCCUGGAUGUCGAACGUUAGUAUUUAGUA, the “pre-steady-state target cleavage rate” value was less than 0.0001.

On to UCCUGGAUGUCCUUGCAUAGUAUUUUCUUA, for which the “pre-steady-state target cleavage rate” value amounted to 0.0376 ± 0.011.

UCCUGGAUGUCGUUGCAUAGUAUAUAGUAA: the “pre-steady-state target cleavage rate” value was found to be 0.0526 ± 0.018.

In the case of UCCUGGAUGAGCUUGCAUAGUAUUUUCAUA, the “pre-steady-state target cleavage rate” value turned out to be 0.0108 ± 0.0059.

For UCCUGGAUGUCGUUGCAUAGUAUAUUGUUA, the “pre-steady-state target cleavage rate” value turned out to be 0.0458 ± 0.017.

As to UCCUGGAACAGCUUGCAUAUGUAUUUAGUUA, the “pre-steady-state target cleavage rate” value was 0.00424 ± 0.0037.

Take UCCUGCUACAGGAUGCAUAGUAUUUUCAAA: the “pre-steady-state target cleavage rate” value was 0.0053 ± 0.0038.

Consider UCCUGGAUCAGCUUGCAUAGUAUAUAGAUA, for which the “pre-steady-state target cleavage rate” value was 0.0407 ± 0.013.

UCCUGGAUGUGCUUGCAUACUAUUUUGUUA: the “pre-steady-state target cleavage rate” value is 0.00854 ± 0.0058.

On to UCCUCCUACAGCUAGCAUAGUAUUUUCAAA, for which the “pre-steady-state target cleavage rate” value is 0.137 ± 0.027.

Consider UCCUGGAUCAGCUACGAUAGUAUUUAGUUA, for which the “pre-steady-state target cleavage rate” value came to 0.0475 ± 0.0093.

In the case of UCCUCCUACAGCUUGCAUAGUAAAUAGAAA, the “pre-steady-state target cleavage rate” value is 0.0692 ± 0.02.

For the sequence UCCUGGAUGUGCUUGGAUACUAUUUAGUUA, the “pre-steady-state target cleavage rate” value amounted to 0.0156 ± 0.0061.

In the case of UCCUGGAAGUCCUUGCAUAGUAUUUAGUAA, the “pre-steady-state target cleavage rate” value turned out to be 0.122 ± 0.021.

For UCCUGGUACUGCUUGCAUAGAAUUUAGUUA, the “pre-steady-state target cleavage rate” value worked out at 0.0381 ± 0.017.

For the sequence UCCUGGAACAGCUUGGAUAGUAUUUACUUA, the “pre-steady-state target cleavage rate” value was 0.0413 ± 0.012.

As for UCCUGCUACAGCUUGCAAAGUAUUUUCAAA, the “pre-steady-state target cleavage rate” value was determined as 0.0624 ± 0.02.

In the case of UCCUGGUACUCCUUGCAUAGUAUUUACAAA, the “pre-steady-state target cleavage rate” value was determined as 0.0123 ± 0.006.

Consider UCCUGGUACACCUUGCAUAGUAUUUACAAA, for which the “pre-steady-state target cleavage rate” value stood at 0.046 ± 0.018.

As for UCCUGGAACAGCUUGCAUAGUAUUAUCUUA, the “pre-steady-state target cleavage rate” value is 0.0578 ± 0.015.

On to UCCUCCUAGUCCUUGCAUAGUAUUUACAAA, for which the “pre-steady-state target cleavage rate” value was 0.0299 ± 0.0097.

On to UCCUGGAUGUCGAUGCAUAGUUUUAAGUUA, for which the “pre-steady-state target cleavage rate” value was determined as 0.00654 ± 0.0039.

As for UCCUGGAUCAGCUUGCAUUGAAUUUAGUUA, the “pre-steady-state target cleavage rate” value was 0.0248 ± 0.0084.

For UCCUGGUACAGCUUGCAUAGUUAAUAGAAA, the “pre-steady-state target cleavage rate” value came out at 0.00845 ± 0.0048.

On to UCCUGGAACAGCUUGCAUAGUAUAUACAAA, for which the “pre-steady-state target cleavage rate” value was 0.0873 ± 0.03.

As for UCCUGGAUGUCCAACCAUAGUAUUUAGUUA, the “pre-steady-state target cleavage rate” value was determined as 0.00412 ± 0.004.

Take UCCUGGAUGUGCUUGCAUAGUAUUUUCAAA: the “pre-steady-state target cleavage rate” value is 0.00462 ± 0.0044.

As for UCCUGCUACAGCUUGCUUAGUAUUUACUUA, the “pre-steady-state target cleavage rate” value turned out to be 0.11 ± 0.015.

UCCUGGUACAGCUUGCAUAGAUUUUACAAA: the “pre-steady-state target cleavage rate” value was 0.00751 ± 0.0049.

For the sequence UCCUGGAUCAGCUUGCAUAGUAUAUACAAA, the “pre-steady-state target cleavage rate” value turned out to be 0.0964 ± 0.023.

With UCCUGGAUCAGCUUGCAUAGAAAUUAGUUA, the “pre-steady-state target cleavage rate” value was 0.0245 ± 0.0096.

UCCUGGAUGUGCUUGCUUAGUAUUUAGAUA: the “pre-steady-state target cleavage rate” value came to 0.141 ± 0.032.

On to UCCUGGAUGUGCUACCAUAGUAUUUAGUAA, for which the “pre-steady-state target cleavage rate” value amounted to 0.0454 ± 0.011.

On to UCCUGGAACUGCUUGCAUAGUAUUUACAAA, for which the “pre-steady-state target cleavage rate” value amounted to 0.0945 ± 0.022.

The experiment is the same for the next values; noted with them: auxiliary factor: none (no GTSF1).
Regarding UCCUGGAUGUCGAACGUAUCUAAUUAGUUA, the “pre-steady-state target cleavage rate” value was less than 0.0001.

With UCCUGGAUGUCGAACGUGAGUAUUUAGUUA, the “pre-steady-state target cleavage rate” value was less than 0.0001.

As to UCCUGGAUGUCGUUCCAAAGUAUUUAGUUA, the “pre-steady-state target cleavage rate” value is less than 0.0001.

For UCCUGGAUGUCGAACGUAUCUAUUUAGUCA, the “pre-steady-state target cleavage rate” value was less than 0.0001.

In the case of UCCUGGAUGUCGAACGAAUCUAUUUAGUUA, the “pre-steady-state target cleavage rate” value was less than 0.0001.

With UCCUGGAUGUCGAAGCAUAGAAUUUAGUAA, the “pre-steady-state target cleavage rate” value was less than 0.0001.

The values above are taken from the supplement of paper PMC10338343.
